For 40 compounds, Potency and activity change, negative = inhibition results are on record in PubChem BioAssay (NCATS).

Inconclusive results are not listed. Where a call stands in place of a potency, no number is given. Values without a mark were called inactive. Activity calls are given as the source filed them. The call rests on the fitted dose curve; in most records, active means well fitted inhibition curve with a large enough effect; inconclusive means small, poorly fitted or top-dose-only effect; inactive means flat fitted curve, though single readings scatter.

Sequence of Calcium and integrin-binding protein 1 (Homo sapiens) (Q99828 whole entry, looked up): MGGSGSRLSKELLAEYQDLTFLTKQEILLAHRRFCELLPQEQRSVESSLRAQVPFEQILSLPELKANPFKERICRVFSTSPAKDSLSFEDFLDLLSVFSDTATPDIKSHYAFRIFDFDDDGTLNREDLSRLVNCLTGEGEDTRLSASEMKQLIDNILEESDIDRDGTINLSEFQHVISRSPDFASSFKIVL

The assay concerns the target Calcium and integrin-binding protein 1 (Homo sapiens) (UniProt Q99828). The assay can be described thus: Primary qHTS for Identification of Calcium Integrin Binding Protein 1 (CIB1) Competitor (AID 1508620).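 Further: GST tagged CIB1 binding a fluorescein labelled alphaIIb integrin peptide tracer; top concentration of the series differs between compounds.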 As to conditions: CIB1-GST / FITC-alphaIIb peptide fluorescence polarization; series mostly up to 114 µM. The gist of the method: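 Fluorescence polarization competition: CIB1-GST (1 uM final) preincubated with compound 15 min at room temperature, then FITC-labeled alphaIIb peptide (100 nM final) added for another 15 min. Polarization read at Ex 480/Em 540.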
For orientation: Quantitative high-throughput screening tests each substance at several concentrations.
With `CC1=C(COC2OC(CO)C(O)C(O)C2O)C(C(CO)C(=O)O)CC1` (stereo not given), the Potency entry was “inactive”.
Regarding `C[C@@H]([C@@H](O)c1ccc(O)cc1)N1CCC(O)(c2ccccc2)CC1`, the Potency result was “inactive”.
Same read-out and setting: next, `C/C(=C/CO)CC[C@@H]1[C@@](C)(O)CCC2C(C)(C)CCC[C@]21C` (stereo not given in full): “inactive”; `CC(=O)OC1/C(C)=C/C(=O)C(OC(C)=O)C(C)(C)/C=C/C(C)C(=O)C2(OC(C)=O)CC(C)C(OC(=O)c3ccccc3)C12` (stereo not given): “inactive”; `CC(C)CCC1(O)C(=O)C(C)(C)C(O[C@@H]2O[C@H](CO)[C@@H](O)[C@H](O)[C@H]2O)C(C)(C)C1O` (stereo not given in full): “inactive”.
As to `COc1cc(O)cc(C)c1C(=O)O[C@H]1[C@@H](OC(C)=O)[C@H](n2ccc(=O)[nH]c2=O)O[C@@H]1CO`, the Potency entry was “inactive”.
Same read-out and setting: as for `O=C(O[C@H]1[C@@H]2C[C@@H]3OC[C@](O)([C@@H]1Cl)[C@H]2C(O[C@@H]1O[C@H](CO)[C@@H](O)[C@H](O)[C@H]1O)O3)c1ccc(O)c(O)c1` (stereo not given in full), the entry is “inactive”.
On to `C=C1OC2CC(C(=O)O)C=CC2NC1=O` (stereo not given), for which the Potency result was “inactive”.
`CC(C)CC1NC(=O)C2CC3(O)c4ccccc4NC3N2C1=O` (stereo not given): the Potency result was “inactive”.
In the case of `CC1CCC2(OC1)OC1CC3C4CC=C5CC(O)CC(O[C@@H]6OC[C@@H](O)[C@H](O)[C@H]6O)C5(C)C4CCC3(C)C1(O)C2C` (stereo not given in full), the Potency entry was “inactive”.
Turning to `O=C1C=CC(O)(/C=C/C(=O)OC[C@H]2O[C@@H](Oc3ccc(O)cc3)[C@H](O)[C@@H](O)[C@@H]2O)C=C1`, the Potency entry was “inactive”.
The same measure, in the same setting: next, `C/C1=C\CC[C@]2(C)O[C@@H]2[C@H](O)[C@H](C(C)C)[C@H](OC(=O)/C=C/c2ccccc2)C1`: “inactive”.
Still for that read-out and setting: next, `CC(C)(C)c1ccc(S(=O)(=O)NCc2ccc(C(=O)Nc3cccnc3)cc2)cc1`: “inactive”; `CNC(=S)NS(=O)(=O)c1cc(CCNC(=O)c2cc(Cl)ccc2OC)ccc1OC`: “inactive”.
Same read-out and setting: next, `CC/C=C\C/C=C\C/C=C\CCCCCCCC(=O)OCC(O)COC1OC(CO)C(O)C(O)C1O` (stereo not given): “inactive”; `C=C1CCC2C(C(C)(C)O)CCC2(C)CC(O)C(=C)CCC1O` (stereo not given): “inactive”; `CC1C(=O)OCC2=CCN3CCC(OC(=O)C(C)(O)C1(C)O)C23` (stereo not given): “inactive”.
Take `C[C@@H]1O[C@@H](O[C@H]2[C@H](O[C@H]3CC[C@@]4(C)C(CC[C@]5(C)C4CC=C4[C@@H]6CC(C)(C)CC[C@]6(C(=O)O[C@@H]6OC[C@H](O)[C@H](O)[C@H]6O[C@@H]6O[C@@H](C)[C@H](O[C@@H]7O[C@H](CO)[C@@H](O)[C@H](O)[C@H]7O)[C@H](O)[C@H]6O)[C@H](O)C[C@]45C)C3(C)C)O[C@H](CO)[C@@H](O[C@@H]3OC[C@@H](O)[C@H](O)[C@H]3O)[C@@H]2O)[C@H](O)[C@H](O)[C@H]1O` (stereo not given in full): the activity change, negative = inhibition is -1.57% [at 12.4 µM].
`OC[C@@]1(O)CO[C@@H](OC[C@H]2O[C@@H](Oc3c[nH]c4ccccc34)[C@H](O)[C@@H](O)[C@@H]2O)[C@@H]1O`: the Potency result is “inactive”.
With `Cc1ccccc1CN1C2=NCCN2C(=O)C2=C1CCN(Cc1ccccc1)C2`, the Potency entry is “inactive”.
`COC(=O)C[C@H]1C(C)(C)[C@H](OC(=O)C(C)C)[C@@]2(O)C(=O)[C@]1(C)C1CC[C@]3(C)C(CC(=O)O[C@H]3c3ccoc3)[C@]13O[C@@H]32` (stereo not given in full): the Potency entry is “inactive”.
Same read-out and setting: as for `CC(C)(O)/C=C/CC(C)(O)C1C(O)CC2(C)C3CCC4C(C)(C)C(=O)CCC4(C)C3CCC12C` (stereo not given), the entry is “inactive”; as for `COc1ccc(/C=C/C(=O)O[C@H]2[C@H](O[C@H]3[C@@H]4C=CO[C@@H](O[C@@H]5O[C@H](CO)[C@@H](O)[C@H](O)[C@H]5O)[C@@H]4[C@@]4(CO)O[C@@H]34)O[C@@H](C)[C@H](O)[C@H]2OC(C)=O)cc1`, “inactive”.
Take `CC(C)[C@H]1CC[C@@]2(O)COC(=O)[C@H]2[C@@H]1/C=C(\CO)C(=O)O`: the Potency result was “inactive”.
`COc1ccc(/C=C\C(=O)O)c(O[C@@H]2O[C@H](CO)[C@@H](O)[C@H](O)[C@H]2O)c1`: the Potency result was “inactive”.
Same read-out and setting: next, `CC(C)(C)NC(=O)[C@@H](c1cccnc1)N(C(=O)c1ccco1)c1ccc(C(C)(C)C)cc1`: “inactive”; `COC(=O)/C=C/C12COC(C)(C)C1C(O)C(OC(C)=O)C1(C)C2CCC2(C)C(c3ccoc3)OC(=O)C3OC321` (stereo not given): “inactive”.
The same measure, in the same setting: as for `N#Cc1cnc2cnc(NCc3cccnc3)cc2c1Nc1ccc(F)c(Cl)c1`, the entry is “inactive”.
As for `COC(=O)c1cc(OC)c(O[C@@H]2O[C@@H](C)[C@H](O)[C@@H](O)[C@H]2O)c(OC)c1`, the Potency entry is “inactive”.
The same measure, in the same setting: next, `COc1ccc(C2(O)CCC(N3CC[C@@H](NC(=O)CNC(=O)c4cccc(C(F)(F)F)c4)C3)CC2)cn1` (stereo not given in full): “inactive”; `CC(O)/C=C/C1OC(=O)CC1Nc1ccc(C(=O)O)cc1` (stereo not given): “inactive”.
`COc1c2c(c(CO)c3c1C(=O)OC3)OC1(C)CCC3(O)C(C)(C)OC(=O)CCC3(C)C1C2` (stereo not given): the Potency result is “inactive”.
Still for that read-out and setting: next, `CC(C)(C)Nc1nc(Nc2ccc(C(N)=O)cc2)cc(N)c1C#N`: “inactive”; `CC(=O)OC1C[C@@]2(C)[C@@H](CC[C@@H](C)[C@]23Cc2c(O)cc4c(c2O3)CNC4=O)C(C)(C)[C@@H]1O` (stereo not given in full): “inactive”; `O=C(CC(c1ccccc1)c1ccccc1)N1CCN(C(c2ccccc2)c2ccccc2)CC1`: “inactive”.
The same measure, in the same setting: as for `C=C1C(=O)O[C@@H]2/C=C(\C)C(=O)/C=C/[C@](C)(O)C[C@@H](OC(=O)C(C)C)[C@@H]12`, the entry is “inactive”; as for `C=C1C[C@@]23CCC4[C@@](C)(CCC[C@@]4(C)C(=O)OC)C2CC[C@@H]1C3` (stereo not given in full), “inactive”; as for `Cn1ncnc1COc1nn2c(-c3cc(F)ccc3F)nnc2cc1C(C)(C)C`, “inactive”.
Consider `CCc1ccc(Cc2ccc3c(c2)[C@]2(OC3)O[C@H](CO)[C@@H](O)[C@H](O)[C@H]2O)cc1`, for which the Potency result is “inactive”.
Consider `O=[N+]([O-])c1cn2c(n1)OCC(OCc1ccc(OC(F)(F)F)cc1)C2` (stereo not given), for which the Potency entry is “inactive”.
